The panel holds about 83,000 compounds, 20% with a hit somewhere; the sample as a whole holds those more often.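 In brief: 96-well plates, 48 h treatment, single concentration, percent growth endpoint.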 Values without a mark were called inactive. Activity calls are given as the source filed them. The calls were made as follows: active = growth percent below 10; inactive = the rest.
Tests used:
Experiment in all cases: NCI-60 one-dose screen, 48 h (100 = growth as untreated, 0 = no growth, -100 = all killed)
Settings in all cases: 10 µM unless noted
[1] = tested on: HCT-15 colon
[2] = tested on: HT29 colon
[3] = tested on: SNB-75 CNS
[4] = tested on: SNB-19 CNS
[5] = tested on: U251 CNS
[6] = tested on: PC-3 prostate
[7] = tested on: SK-MEL-5 melanoma
[8] = tested on: LOX IMVI melanoma
[9] = tested on: SK-MEL-2 melanoma
[10] = tested on: EKVX NSCLC
[11] = tested on: SN12C renal
[12] = tested on: UO-31 renal
[13] = tested on: TK-10 renal
[14] = tested on: ACHN renal
[15] = tested on: CAKI-1 renal
[16] = tested on: A498 renal
[17] = tested on: CCRF-CEM leukemia
[18] = tested on: MOLT-4 leukemia
[19] = tested on: SK-MEL-28 melanoma

SMILES | growth [1] | growth [2] | growth [3] | growth [4] | growth [5] | growth [6] | growth [7] | growth [8] | growth [9] | growth [10] | growth [11] | growth [12] | growth [13] | growth [14] | growth [15] | growth [16] | growth [17] | growth [18] | growth [19]
CCCCCCCC(=O)SCC/C=C/[C@@H]1CC(=O)NCc2cccc(n2)CN(Cc2ccc3ccccc3c2)CC(=O)N[C@@H](C(C)C)C(=O)O1 | 57.8% | 14.5% | 29.2% | 48.9% | 35.9% | 34.8% | 9.24% (active) | 5.42% (active) | 56.5% | 53.9% | 57.1% | 36.4% | 21.6% | 34.7% | 35.8% | 0.931% (active) | 15.6% | 2.35% (active) | 
COc1cccc(-c2nn(-c3ccccc3)cc2-c2ccnc(NCCNS(=O)(=O)c3ccc(C(F)(F)F)cc3)c2)c1 | 11.9% | -14.6% (active) | 46.8% | 21.8% | 15.4% | 5.74% (active) | -94.7% (active) | 4.44% (active) | -11.3% (active) | 29.4% | -36.1% (active) | 11.7% | 27.3% | 8.66% (active) | 16.8% | 4.35% (active) | 8.23% (active) | -16.7% (active) | 
N#CCCCCCn1c2ccccc2c2c3[nH]c(=O)[nH]c(=O)c3c3c4ccccc4n(CCCCCC#N)c3c21 | 86.6% | 27% | 26.3% | 55.6% | 28.9% | 64.3% | 28.6% | 31.9% | 78.5% | 80.7% | 26.2% | 61.1% | 65.6% | 54% | 93.2% | 54.5% | 74.5% | 69.5% | 
COc1ccc2c(c1)c(-c1nc(-c3c[nH]c4ncccc34)cs1)cn2CCCN1CCCCC1 | -5.93% (active) | -51.8% (active) | 46.9% | 43.9% | -17.7% (active) | 28.5% | -87.6% (active) | -75.6% (active) | 73.6% | 51.2% | 58% |  | 77.5% | 22.3% |  | 66.1% | -0.15% (active) | -18.9% (active) | -74.9% (active)
c1ccc2[nH]c(-c3ccc(Nc4nc(N5CCCCC5)nc(N5CCOCC5)n4)cc3)nc2c1 | -33.9% (active) | -28.2% (active) | -0.681% (active) | 10.4% | 8.02% (active) | 12.4% | -90.7% (active) | -77.1% (active) | -20.6% (active) | 27.7% | 52.4% |  | 58.8% | 22.9% | -46.9% (active) | -28.6% (active) | 8.74% (active) | 13.7% | -30.2% (active)
CCCCCCCC(=O)SCC/C=C/[C@@H]1CC(=O)NCc2cccc(n2)CN(Cc2ccc(Cl)cc2)CC(=O)N[C@@H](C(C)C)C(=O)O1 | 20.7% | -2.23% (active) | 18.6% | 15.3% | -48.2% (active) | 9.67% (active) | -84.6% (active) | -61.5% (active) | 1.04% (active) | 32.5% | 21.6% | -5.27% (active) | -6.26% (active) | -15.5% (active) | -7.97% (active) | -54% (active) | 7.54% (active) | 3.43% (active) | 
CC(=O)O[C@@H]1CCN2C(=O)N(C)c3ccccc3[C@@H]2C1 | 103% | 104% | 89% | 98.3% | 102% | 89.1% | 104% | 98.6% | 102% | 114% | 98.9% | 94.5% | 99.6% | 98.6% | 95.3% | 114% | 105% | 99.6% | 
N=c1ccc2nc3c(cc(N)c4ccccc43)oc-2c1 | -69.9% (active) | -63% (active) | -100% (active) | -94.7% (active) | -87.8% (active) | -39.3% (active) | -100% (active) | -95.6% (active) | -36.1% (active) | -33.9% (active) |  | -78.7% (active) | -29.7% (active) | -94.4% (active) | -60% (active) | -21.4% (active) | -24.9% (active) | -44% (active) | -78.8% (active)
Cn1c2ccccc2c2c3c(c4c5cccnc5[nH]c4c21)C(=O)N(O)C3=O | 67.4% | 28.9% | 61% | 38.1% | 21% | 42.4% | 12.7% | 2.63% (active) | 97.5% | 85.9% | 22.6% | 31% | 97.4% | 17.8% | 24% | 109% | 13.2% | 0.301% (active) | 

Source: PubChem BioAssay (NCI)
